Experimental findings from ChEMBL document CHEMBL4513146, “CO-ADD screening of Karazin Kharkiv National University (Ukraine) compounds” are described below.

Potency and affinity values are given separately.

The first test concerns Staphylococcus aureus. To be noted: Concentration 32 ug.mL-1;; ASSAY_TEST Inhibition of Bacterial Growth; detection method Absorption (OD600); MEDIA CAMHB; plate type 384well; NBS; CORNING #3640; time 18 hr.
For the molecule `CCC(Sc1nnc2c(=O)n(-c3cccc(OC)c3)ccn12)C(=O)Nc1cc(OC)cc(OC)c1` (stereo not given), the Inhibition is on record as 13.02%.
Turning to `CCc1ccc(N(Cc2cccc(OC)c2)S(=O)(=O)c2cccn3c(C)nnc23)cc1`, the Inhibition is reported as -1.7%.
As for `Cc1ccccc1NC(=O)Cn1nc2c3cc(-c4ccc(Cl)cc4)nn3ccn2c1=O`, the Inhibition worked out at 14.21%.
The same measure, in the same setting: the result for `COc1cccc(CN(c2ccc(F)cc2)S(=O)(=O)c2ccc3nnc(C)n3c2)c1` reads -1.25%; that for `COc1ccc(NC(=O)Cn2nc3c(N4CCOCC4)nccn3c2=O)c(OC)c1`, 14.25%; that for `Cc1ccccc1Oc1nccn2c(=O)n(CC(=O)Nc3ccc(Cl)c(Cl)c3)nc12`, 7.54%.
On the same count and under the same terms, the result for `CCCCc1ccc(NC(=O)Cn2c(=O)c3nnc(C(C)C)n3c3ccccc32)cc1` reads 13.14%; that for `CCc1nnc2c(=O)n(CC(=O)Nc3cc(Cl)ccc3Cl)c3ccccc3n12`, 1.29%.
Regarding `COc1ccc(CN(c2cc(C)cc(C)c2)S(=O)(=O)c2cccn3c(C)nnc23)cc1`, the Inhibition is on record as -21.45%.
Consider `O=C(Cn1nc2c3c4c(sc3ncn2c1=O)CCCC4)N1CCc2ccccc2C1`, for which the Inhibition is listed as 0.97%.
For the molecule `COc1ccccc1NC(=O)Cn1nc2c(Sc3ccccc3)nccn2c1=O`, the Inhibition is on record as -14.27%.
Turning to `Cc1ccccc1Oc1nc2ccccc2n2c(=O)n(CC(=O)Nc3ccccc3C(F)(F)F)nc12`, the Inhibition was -0.26%.
As for `Cc1nnc2c(=O)n(CC(=O)Nc3ccc(C(C)C)cc3)c3ccccc3n12`, the Inhibition is on record as 18.68%.
Turning to `O=C(CSc1nnc2c(=O)n(-c3ccccc3)ccn12)Nc1cccc(Cl)c1`, the Inhibition turned out to be 1.05%.
As to `CSc1ccc(-c2noc(Cn3nc4ccc(-c5ccccc5)nn4c3=O)n2)cc1`, the Inhibition is on record as 3.45%.
Still for that read-out and setting: to `Cc1cc2nn(CC(=O)NCc3ccc4c(c3)OCO4)c(=O)n2c(Nc2ccccc2C)n1` belongs 0.76%; to `CCCCc1ccc(NC(=O)Cn2nc3c(N4CCSCC4)nc4ccccc4n3c2=O)cc1`, 10.09%; to `COc1ccc(NC(=O)Cn2nc3ccc(SC4CCCCC4)nn3c2=O)cc1OC`, 3.6%.
With `Cc1ccc(NC(=O)c2ccc3nnc(SCC(=O)Nc4ccc(F)cc4)n3c2)cc1`, the Inhibition is 14.37%.
For `COc1cccc(-n2ccn3c(SCC(=O)Nc4cccc(F)c4)nnc3c2=O)c1`, the Inhibition is -6.79%.
Regarding `Cc1ccccc1CSc1nnc2c(=O)n(-c3ccc(F)cc3)ccn12`, the Inhibition turned out to be 16.33%.
Still for that read-out and setting: the result for `COc1ccc(Cl)cc1NC(=O)CSc1nc2ccccc2n2cnnc12` reads 12.82%.
For `Cc1[nH]c2ccccc2c1C(=O)CSc1nnc2c(=O)n(-c3ccccc3)ccn12`, the Inhibition came to 16.56%.
Turning to `Cc1cc(C)cc(NC(=O)CSc2nnc3c(=O)n(-c4ccc(Br)cc4)ccn23)c1`, the Inhibition is 9.26%.
Turning to `CCCCOc1ccc(-c2cc3c4nnc(SCC(=O)Nc5cccc(C(C)=O)c5)n4ccn3n2)cc1`, the Inhibition came out at 1.68%.
Consider `N#CCn1nc2n(Cc3ccccc3)c(=O)c3ccc(C(=O)NC4CCCCC4)cc3n2c1=O`, for which the Inhibition is on record as -2.91%.
`O=c1c2nn(Cc3ccc([N+](=O)[O-])cc3)c(=O)n2ccn1-c1ccccc1`: the Inhibition is 12.75%.
With `O=C(CSc1nnc2c(=O)n(Cc3ccc(F)cc3)ccn12)NCC1CCCO1` (stereo not given), the Inhibition is recorded as 8.21%.
Take `COc1cccc(-n2ccn3c(SCC(=O)N4CCN(c5ccccc5F)CC4)nnc3c2=O)c1`: the Inhibition was 12.37%.
`Cc1cc2nn(CC(=O)Nc3cccc(C)c3C)c(=O)n2c(Nc2ccc(C)c(F)c2)n1`: the Inhibition is recorded as 9.25%.
On to `COc1ccc(-c2cc3c4nnc(SCC(=O)Nc5ccc(C)cc5Cl)n4ccn3n2)cc1`, for which the Inhibition turned out to be 2.3%.
Turning to `CCCCOc1ccc(-c2cc3c4nnc(SCC(=O)Nc5ccc(C)c(C)c5)n4ccn3n2)cc1`, the Inhibition came to 10.66%.
For the molecule `CC(C)CCNC(=O)Cn1nc2n(CC(C)C)c(=O)c3sccc3n2c1=O`, the Inhibition came to 4.95%.
On the same count and under the same terms, to `COc1cccc(-n2ccn3c(SCc4ccc(C)cc4)nnc3c2=O)c1` belongs 8.11%; to `Cc1ccc(-c2ccc3nnc(CCC(=O)NCc4ccc(C(F)(F)F)cc4)n3n2)cc1C`, 17.72%.
On to `CCOc1ccc(-n2ccn3c(SCC(=O)c4ccccc4)nnc3c2=O)cc1`, for which the Inhibition is reported as 6.87%.
On to `Cc1ccc(CN(c2cccc(F)c2)S(=O)(=O)c2ccc3nnc(C)n3c2)cc1`, for which the Inhibition was -4.51%.
Turning to `COc1ccc(CNC(=O)CSc2nnc3c4cc(-c5ccc(C)cc5)nn4ccn23)cc1`, the Inhibition came out at 4.45%.
In the case of `COc1cc(OC)c(NC(=O)Cn2nc3c4c5c(sc4ncn3c2=O)CC(C)CC5)cc1Cl` (stereo not given), the Inhibition amounted to 7.09%.
Turning to `CCc1nnc2c(SCC(=O)Nc3cc(Cl)ccc3C)nc3ccccc3n12`, the Inhibition is given as 13.83%.

The next test relates to Escherichia coli. To be noted: Concentration 32 ug.mL-1;; ASSAY_TEST Inhibition of Bacterial Growth; detection method Absorption (OD600); MEDIA CAMHB; plate type 384well; NBS; CORNING #3640; time 18 hr.
As to `CCC(Sc1nnc2c(=O)n(-c3cccc(OC)c3)ccn12)C(=O)Nc1cc(OC)cc(OC)c1` (stereo not given), the Inhibition is -6.26%.
Turning to `CCc1ccc(N(Cc2cccc(OC)c2)S(=O)(=O)c2cccn3c(C)nnc23)cc1`, the Inhibition is on record as -9.35%.
Consider `Cc1ccccc1NC(=O)Cn1nc2c3cc(-c4ccc(Cl)cc4)nn3ccn2c1=O`, for which the Inhibition was found to be 4.06%.
Take `COc1cccc(CN(c2ccc(F)cc2)S(=O)(=O)c2ccc3nnc(C)n3c2)c1`: the Inhibition is -6.02%.
The same measure, in the same setting: the result for `COc1ccc(NC(=O)Cn2nc3c(N4CCOCC4)nccn3c2=O)c(OC)c1` reads -1.5%; that for `Cc1ccccc1Oc1nccn2c(=O)n(CC(=O)Nc3ccc(Cl)c(Cl)c3)nc12`, -4.77%; that for `CCCCc1ccc(NC(=O)Cn2c(=O)c3nnc(C(C)C)n3c3ccccc32)cc1`, 1.92%.
On to `CCc1nnc2c(=O)n(CC(=O)Nc3cc(Cl)ccc3Cl)c3ccccc3n12`, for which the Inhibition is on record as -5.86%.
As to `COc1ccc(CN(c2cc(C)cc(C)c2)S(=O)(=O)c2cccn3c(C)nnc23)cc1`, the Inhibition was -2.42%.
With `O=C(Cn1nc2c3c4c(sc3ncn2c1=O)CCCC4)N1CCc2ccccc2C1`, the Inhibition is reported as 2.08%.
As for `COc1ccccc1NC(=O)Cn1nc2c(Sc3ccccc3)nccn2c1=O`, the Inhibition is -3.78%.
The same measure, in the same setting: to `Cc1ccccc1Oc1nc2ccccc2n2c(=O)n(CC(=O)Nc3ccccc3C(F)(F)F)nc12` belongs -3.73%.
With `Cc1nnc2c(=O)n(CC(=O)Nc3ccc(C(C)C)cc3)c3ccccc3n12`, the Inhibition is -2.69%.
In the case of `O=C(CSc1nnc2c(=O)n(-c3ccccc3)ccn12)Nc1cccc(Cl)c1`, the Inhibition is reported as -12.66%.
Turning to `CSc1ccc(-c2noc(Cn3nc4ccc(-c5ccccc5)nn4c3=O)n2)cc1`, the Inhibition was 0.55%.
The same measure, in the same setting: the result for `Cc1cc2nn(CC(=O)NCc3ccc4c(c3)OCO4)c(=O)n2c(Nc2ccccc2C)n1` reads -4.19%.
On the same count and under the same terms, to `CCCCc1ccc(NC(=O)Cn2nc3c(N4CCSCC4)nc4ccccc4n3c2=O)cc1` belongs 1.07%.
On the same count and under the same terms, the result for `COc1ccc(NC(=O)Cn2nc3ccc(SC4CCCCC4)nn3c2=O)cc1OC` reads -2.79%; that for `Cc1ccc(NC(=O)c2ccc3nnc(SCC(=O)Nc4ccc(F)cc4)n3c2)cc1`, 5.45%; that for `COc1cccc(-n2ccn3c(SCC(=O)Nc4cccc(F)c4)nnc3c2=O)c1`, -18.41%.
As for `Cc1ccccc1CSc1nnc2c(=O)n(-c3ccc(F)cc3)ccn12`, the Inhibition is recorded as -5.51%.
The same measure, in the same setting: to `COc1ccc(Cl)cc1NC(=O)CSc1nc2ccccc2n2cnnc12` belongs 5.77%; to `Cc1[nH]c2ccccc2c1C(=O)CSc1nnc2c(=O)n(-c3ccccc3)ccn12`, -0.61%; to `Cc1cc(C)cc(NC(=O)CSc2nnc3c(=O)n(-c4ccc(Br)cc4)ccn23)c1`, -3.09%.
With `CCCCOc1ccc(-c2cc3c4nnc(SCC(=O)Nc5cccc(C(C)=O)c5)n4ccn3n2)cc1`, the Inhibition is 1.11%.
Turning to `N#CCn1nc2n(Cc3ccccc3)c(=O)c3ccc(C(=O)NC4CCCCC4)cc3n2c1=O`, the Inhibition is -12.22%.
Turning to `O=c1c2nn(Cc3ccc([N+](=O)[O-])cc3)c(=O)n2ccn1-c1ccccc1`, the Inhibition is -1.5%.
Take `O=C(CSc1nnc2c(=O)n(Cc3ccc(F)cc3)ccn12)NCC1CCCO1` (stereo not given): the Inhibition is reported as -3.13%.
Regarding `COc1cccc(-n2ccn3c(SCC(=O)N4CCN(c5ccccc5F)CC4)nnc3c2=O)c1`, the Inhibition is reported as -5.42%.
With `Cc1cc2nn(CC(=O)Nc3cccc(C)c3C)c(=O)n2c(Nc2ccc(C)c(F)c2)n1`, the Inhibition is listed as -3.18%.
`COc1ccc(-c2cc3c4nnc(SCC(=O)Nc5ccc(C)cc5Cl)n4ccn3n2)cc1`: the Inhibition was -3.13%.
Same read-out and setting: to `CCCCOc1ccc(-c2cc3c4nnc(SCC(=O)Nc5ccc(C)c(C)c5)n4ccn3n2)cc1` belongs -4.59%; to `CC(C)CCNC(=O)Cn1nc2n(CC(C)C)c(=O)c3sccc3n2c1=O`, -1.56%; to `COc1cccc(-n2ccn3c(SCc4ccc(C)cc4)nnc3c2=O)c1`, -4.39%.
On to `Cc1ccc(-c2ccc3nnc(CCC(=O)NCc4ccc(C(F)(F)F)cc4)n3n2)cc1C`, for which the Inhibition is given as 1.8%.
On the same count and under the same terms, the result for `CCOc1ccc(-n2ccn3c(SCC(=O)c4ccccc4)nnc3c2=O)cc1` reads 1.63%.
For the molecule `Cc1ccc(CN(c2cccc(F)c2)S(=O)(=O)c2ccc3nnc(C)n3c2)cc1`, the Inhibition is recorded as -15.84%.
With `COc1ccc(CNC(=O)CSc2nnc3c4cc(-c5ccc(C)cc5)nn4ccn23)cc1`, the Inhibition is recorded as -3.09%.
`COc1cc(OC)c(NC(=O)Cn2nc3c4c5c(sc4ncn3c2=O)CC(C)CC5)cc1Cl` (stereo not given): the Inhibition is 1.97%.
For the molecule `CCc1nnc2c(SCC(=O)Nc3cc(Cl)ccc3C)nc3ccccc3n12`, the Inhibition was -0.41%.

One may read the Inhibition as the relative decrease from the control value, in per cent.
